The text below walks through data of PubChem BioAssay AID624167 (Sanford-Burnham Center for Chemical Genomics, 2012).

One may read the inhibition as the relative decrease from the control value, in per cent.

The assay in a line: Peg3 promoter luciferase inhibitors, potency, dose response, cell-based, HeLa, CREF/GAPDH counter-screen panel (AID 624167). The conditions noted are these: CREF/GAPDH counter-screens; run 1, dose range 1, at 100 µM (top of the series). (A counterscreen serves to expose hits that act by an unwanted route or on another target.)
Take `Cc1cc(C)c2sc(NNC(=O)c3ccc(S(=O)(=O)N4CCc5ccccc5C4)cc3)nc2c1`: the inhibition was 58.6%.
Then `COc1ccc(N(C(=O)CCl)C(C(=O)NC2CCCCC2)c2cccnc2)cc1` (stereo not drawn), with 82.9%; and `Cc1ccc(OCC(=O)c2cc(C)n(-c3ccccc3)c2C)c([N+](=O)[O-])n1`, with 73%.
Then `O=C(N/N=C/c1cc([N+](=O)[O-])ccc1O)c1ccc(COc2ccc3c(c2)CCC3)o1`, with 27.1%.
Next, `O=C(Nc1ccccc1)c1nc[nH]c1C(=O)NCCCCCCNC(=O)c1[nH]cnc1C(=O)Nc1ccccc1`: -2.1%; `CS(=O)(=O)c1ccc(-c2cn3cc(C(=O)O)ccc3n2)cc1`: 67.7%.
For the compound `O=C(O)c1ccc(N/N=C/c2ccc3nccnc3c2)cc1`, the inhibition was 99%.
Next, `COc1ccc(Nc2ncnc3ccc(Br)cc23)c(OC)c1`: 90.8%.
Turning to `O=[N+]([O-])c1nn(-c2ccc3c(c2)OCCO3)n(O)c1=Nc1ccc(Cl)cc1`, the inhibition was found to be 78.7%.
Next, `CCCCCCN1C=C/C(=C\C=C(C#N)C#N)c2ccccc21`: 50.3%.
Then `Cc1cc(C)c(C)c(S(=O)(=O)N2CCN(C(=O)c3cc(=O)[nH]c4ccccc34)CC2)c1C`, with 71.8%.
Next, `Cc1ccc(/C=C2\SC(=S)N(CCCC(=O)Nc3ccccn3)C2=O)cc1`: 80.2%.
For `CS(=O)(=O)c1ccc(-c2sc3ccccc3c2C#CCCO)cc1`, the inhibition is 90.1%.
Then `COC(=O)C1C=CC(OC2OC(COC(C)=O)C(OC(C)=O)C(OC(C)=O)C2OC(C)=O)n2c(=O)n(-c3ccccc3)c(=O)n21` (stereo not drawn), with 94.9%; and `COc1cccc(OC)c1C(=O)Nc1cc(C)nn1-c1nc2ccccc2[nH]1`, with 50.8%; and `COc1ccc(NC(=O)c2cc(-c3ccccn3)nc3ccccc23)cc1S(=O)(=O)N(C)C`, with 48.4%.
Then `CCCC(=O)NC(c1ccc(C)cc1)c1ccc2cccnc2c1O` (stereo not drawn), with 43.4%; and `O=C(/C=C/c1ccc(Cl)c([N+](=O)[O-])c1)c1ccc(O)cc1`, with 100%.
For `COc1cc(C(=O)N/N=C(\c2ccccc2)c2ccccn2)cc(OC)c1OC`, the inhibition was found to be 20%.
Next, `Clc1ccccc1/C=C/c1nc(-c2ccccn2)no1`: 97.4%; `NC(C(=O)O)C1ON=C(Cl)C1O` (stereo not drawn): 67%.
Then `CN(C(=O)COC(=O)/C=C/c1cccc([N+](=O)[O-])c1)C1CCS(=O)(=O)C1` (stereo not drawn), with 26%; and `C=CCn1c(COc2ccccc2)nnc1SC(C)C(=O)N/N=C/c1cc(Cl)ccc1O` (stereo not drawn), with 65%; and `O=[N+]([O-])c1ccc(S(=O)(=O)c2ccccc2)nc1`, with 100%.
Then `CN(C)c1ccc(C=c2c3ccccc3n3c2cc(-c2ccccc2)[n+]3C)cc1`, with 99.9%; and `CC1CC(C)C(=O)C(C(CC2CC(=O)NC(=O)C2)OC(=O)CC(=O)c2ccccc2)C1` (stereo not drawn), with 88.4%; and `O=C(N/N=C\c1c(O)ccc2ccccc12)c1ccc(Cn2cccn2)o1`, with 34.1%.
As to `Cc1ccc(C(C[N+](=O)[O-])Sc2ccc(N)cc2)cc1` (stereo not drawn), the inhibition came to 98.3%.
Then `Cc1ccsc1/C=N/Nc1cccc(C(=O)O)c1`, with 95.8%; and `CN1OC[C@@H]2CN(S(=O)(=O)c3cccc(C(F)(F)F)c3)[C@H](c3ccc(-c4cc5ccccc5o4)cc3)C[C@@H]21`, with 70.1%; and `CCOC(=O)c1c(SCCN2CCCCC2)n(-c2ccccc2)c(=S)n(-c2ccccc2)c1=O`, with 97%.
On to `CC1=CC2C(C(O)CC3(C)C2CC(C)C32OCOC23COCO3)C2(C)C/C(=C\O)C(=O)C=C12` (stereo not drawn), for which the inhibition is 99.5%.
Then `COCCCNC(=O)c1ccc(Cn2c(=O)c3ccccc3n(Cc3ccccc3C#N)c2=O)cc1`, with 32.3%.
